# The campaign covered roughly 190,000 compounds. About 6,900 (3.6%) were called active. No stated cut-off is given here; in the data, active means inhibition above about 50%; inactive means the rest. The list comes from a sample in which actives are over-represented; it also holds similar structures and randomly drawn compounds.
# Target: Huntingtin (Homo sapiens) (UniProt P42858)
# Assay: mutant huntingtin-calmodulin interaction inhibitors – biochemical, AlphaScreen, primary screen (AID 1671202);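 further: 0% = both proteins with DMSO and 100% = one protein alone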
# Settings: AlphaScreen His-mHTT/GST-CaM binding, luminescence; at 15 µM, stronger effect = higher value
# Huntingtin (Homo sapiens), sequence (P42858 whole entry, looked up, stated change not applied): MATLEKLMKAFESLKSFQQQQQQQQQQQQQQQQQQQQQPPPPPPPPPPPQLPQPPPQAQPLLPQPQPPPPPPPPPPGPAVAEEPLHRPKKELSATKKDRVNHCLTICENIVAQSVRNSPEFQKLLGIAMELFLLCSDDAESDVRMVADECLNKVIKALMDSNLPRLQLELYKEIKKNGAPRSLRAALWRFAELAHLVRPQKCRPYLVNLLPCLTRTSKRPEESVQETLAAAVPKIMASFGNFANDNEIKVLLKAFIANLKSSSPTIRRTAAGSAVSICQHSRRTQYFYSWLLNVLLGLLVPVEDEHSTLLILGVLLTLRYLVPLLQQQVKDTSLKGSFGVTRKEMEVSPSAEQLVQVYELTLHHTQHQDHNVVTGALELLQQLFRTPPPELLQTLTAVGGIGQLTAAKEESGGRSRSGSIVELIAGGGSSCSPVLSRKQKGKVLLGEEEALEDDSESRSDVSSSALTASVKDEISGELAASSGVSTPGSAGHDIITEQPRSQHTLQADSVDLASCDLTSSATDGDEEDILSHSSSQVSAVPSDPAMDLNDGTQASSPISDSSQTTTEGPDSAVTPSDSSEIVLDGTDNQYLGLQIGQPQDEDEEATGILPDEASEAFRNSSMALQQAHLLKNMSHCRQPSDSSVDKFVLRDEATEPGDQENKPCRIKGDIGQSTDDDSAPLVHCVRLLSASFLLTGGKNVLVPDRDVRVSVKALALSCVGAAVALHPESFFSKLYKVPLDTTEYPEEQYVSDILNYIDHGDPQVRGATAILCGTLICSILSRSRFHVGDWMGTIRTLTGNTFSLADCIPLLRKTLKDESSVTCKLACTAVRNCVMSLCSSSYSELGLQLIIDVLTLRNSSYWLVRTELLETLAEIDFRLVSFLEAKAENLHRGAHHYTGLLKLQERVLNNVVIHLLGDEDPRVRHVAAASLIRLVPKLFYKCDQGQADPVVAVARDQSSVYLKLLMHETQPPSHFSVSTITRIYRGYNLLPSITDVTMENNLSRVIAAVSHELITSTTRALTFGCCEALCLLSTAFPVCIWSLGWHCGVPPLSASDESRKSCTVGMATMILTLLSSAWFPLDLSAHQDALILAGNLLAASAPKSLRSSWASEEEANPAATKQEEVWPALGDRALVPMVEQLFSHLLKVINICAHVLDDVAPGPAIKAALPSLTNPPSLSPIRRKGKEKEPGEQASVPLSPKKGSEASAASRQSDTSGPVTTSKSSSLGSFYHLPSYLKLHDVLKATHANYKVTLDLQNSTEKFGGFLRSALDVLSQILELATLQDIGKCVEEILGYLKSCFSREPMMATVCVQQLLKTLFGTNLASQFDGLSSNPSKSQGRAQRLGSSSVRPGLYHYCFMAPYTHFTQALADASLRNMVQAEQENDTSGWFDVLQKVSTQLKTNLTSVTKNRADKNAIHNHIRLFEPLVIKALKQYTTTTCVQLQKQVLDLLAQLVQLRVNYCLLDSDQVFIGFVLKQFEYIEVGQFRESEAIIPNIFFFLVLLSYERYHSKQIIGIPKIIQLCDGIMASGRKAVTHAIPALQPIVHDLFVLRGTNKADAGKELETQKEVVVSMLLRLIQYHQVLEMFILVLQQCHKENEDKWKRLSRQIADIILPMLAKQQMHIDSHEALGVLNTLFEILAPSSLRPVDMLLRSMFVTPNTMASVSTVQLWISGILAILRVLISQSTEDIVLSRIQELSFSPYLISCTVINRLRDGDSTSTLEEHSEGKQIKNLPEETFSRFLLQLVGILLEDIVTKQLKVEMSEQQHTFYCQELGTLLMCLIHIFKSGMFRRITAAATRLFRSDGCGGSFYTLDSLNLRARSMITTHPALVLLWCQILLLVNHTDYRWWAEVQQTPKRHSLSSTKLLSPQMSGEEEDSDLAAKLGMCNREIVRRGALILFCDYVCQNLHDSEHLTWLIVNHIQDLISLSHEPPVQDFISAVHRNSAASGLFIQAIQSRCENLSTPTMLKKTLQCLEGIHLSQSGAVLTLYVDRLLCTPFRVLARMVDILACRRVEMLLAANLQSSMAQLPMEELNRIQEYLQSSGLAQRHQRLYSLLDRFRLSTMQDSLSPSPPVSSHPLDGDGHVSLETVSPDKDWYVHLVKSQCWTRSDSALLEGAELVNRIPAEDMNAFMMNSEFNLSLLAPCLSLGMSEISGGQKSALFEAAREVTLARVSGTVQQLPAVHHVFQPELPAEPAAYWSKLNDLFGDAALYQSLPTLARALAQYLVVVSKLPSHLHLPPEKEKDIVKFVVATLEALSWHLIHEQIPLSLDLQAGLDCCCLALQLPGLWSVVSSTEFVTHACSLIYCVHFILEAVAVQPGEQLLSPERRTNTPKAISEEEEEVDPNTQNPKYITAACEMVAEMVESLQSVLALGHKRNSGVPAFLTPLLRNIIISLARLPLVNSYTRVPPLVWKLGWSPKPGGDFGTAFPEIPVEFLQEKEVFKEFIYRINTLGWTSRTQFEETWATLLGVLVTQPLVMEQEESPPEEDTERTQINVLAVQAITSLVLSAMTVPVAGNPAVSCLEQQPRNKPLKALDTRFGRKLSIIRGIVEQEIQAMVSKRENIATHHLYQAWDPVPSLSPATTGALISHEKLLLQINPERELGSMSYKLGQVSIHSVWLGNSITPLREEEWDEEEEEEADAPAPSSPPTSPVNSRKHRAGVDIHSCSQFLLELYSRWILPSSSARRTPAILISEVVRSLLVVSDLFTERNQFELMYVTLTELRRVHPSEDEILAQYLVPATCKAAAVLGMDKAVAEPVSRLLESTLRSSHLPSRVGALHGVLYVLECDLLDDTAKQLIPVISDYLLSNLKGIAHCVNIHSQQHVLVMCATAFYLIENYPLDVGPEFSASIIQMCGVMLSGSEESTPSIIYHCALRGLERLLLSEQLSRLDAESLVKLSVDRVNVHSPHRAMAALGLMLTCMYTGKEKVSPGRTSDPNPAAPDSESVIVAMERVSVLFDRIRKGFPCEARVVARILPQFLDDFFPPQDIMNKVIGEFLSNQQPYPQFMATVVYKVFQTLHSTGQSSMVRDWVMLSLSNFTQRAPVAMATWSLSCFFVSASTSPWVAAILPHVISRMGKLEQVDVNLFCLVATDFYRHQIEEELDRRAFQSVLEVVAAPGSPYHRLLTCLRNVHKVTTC
row,SMILES,inhibition
1,COc1ccc([N+](=O)[O-])cc1C1=N/C(=C/c2cccc(F)c2)C(=O)O1,-5% (inactive)
2,COc1ccc(C(=O)Nc2ccc(-n3nncc3-c3ccccc3)cc2)c(OC)c1,31% (inactive)
3,O=C(NCc1ccc(F)cc1)C1CCN(c2nccn3nc(-c4ccc(F)cc4)cc23)CC1,4.41% (inactive)
4,O[C@H]1C[C@H](c2ccc(Cl)cc2)N(Cc2cccs2)C[C@@H]1n1cc(C2CC2)nn1,100% (active)
5,CCc1ccc(OCC(O)CN2CCN(c3ccccc3F)CC2)cc1 (configuration not stated),-21.8% (inactive)
6,NCCN1C(=O)c2[nH]nc(-c3ccccc3)c2C1c1ccccc1 (configuration not stated),9% (inactive)
7,O=C(NCCC1=CCCCC1)C1CCCN(Cc2nc(-c3ccncc3)no2)C1 (configuration not stated),-3.8% (inactive)
8,O=c1[nH]c(/C=C/c2cccc(Br)c2)nc2ccccc12,-5.1% (inactive)
9,CCn1nccc1C(=O)N1CC2CC(NC(=O)c3cccs3)C1C2 (configuration not stated),1.26% (inactive)
10,CN(C)CCNC(=O)c1cc2n(n1)CCCN(Cc1cccc(F)c1)C2=O,-3.78% (inactive)
11,C=CCSC1=C(C#N)C(c2ccco2)C(C(=O)Nc2ccccc2OC)=C(C)N1 (configuration not stated),8% (inactive)
12,Cc1ccc(Sc2nccnc2N2CCC(C(=O)N3CCN(C)CC3)CC2)cc1,10.6% (inactive)
13,COc1ccc(-c2csc(Nc3ccc(O)cc3)n2)cc1,61.1% (active)
14,COc1ccc(C=C2Oc3cc(OC(C)=O)ccc3C2=O)c(OC)c1OC,16.2% (inactive)
15,COc1ccc(C2C3=C(CC(C)(C)CC3=O)N=C3c4ccccc4C(=O)C32)cc1 (configuration not stated),62% (active)
16,NS(=O)(=O)c1ccc(NC(=O)Cc2csc(Nc3ccccn3)n2)cc1,33.1% (inactive)
17,Cc1cc(S(=O)(=O)NCc2cccnc2)c(Cl)cc1Cl,-3.6% (inactive)
18,Cc1ccc(F)cc1NC(=O)Cn1c(=O)nc(N2CCCCC2)c2ccccc21,12.4% (inactive)
19,CCOc1cc(-c2ccc(O)c(OC)c2)cc(=O)c2c(C)oc(C)c12,51% (active)
20,COc1ccc(/C=C/C(=O)Nc2c3c(nn2-c2ccccc2C)CSC3)cc1OC,29% (inactive)
21,Oc1ccc(Nc2nc(-c3ccc(Cl)cc3Cl)nc3ccccc23)cc1,37.4% (inactive)
22,COc1cccc(N=Cc2cc(Br)ccc2O)c1,13% (inactive)

row,SMILES,inhibition
1,Cc1ccc(C2=NC3(CCCCC3)N(CC(=O)Nc3cccc(C)c3)C2=O)cc1,0.12% (inactive)
2,COc1ccc(-c2cn3ccn(-c4ccc(F)c(Cl)c4)c(=O)c3n2)cc1OC,-2.4% (inactive)
3,O=[N+]([O-])c1ccc(CN2CC(N3CCC(c4ccccc4)CC3)CS2(=O)=O)cc1 (configuration not stated),50.1% (active)
4,Cc1ccc(C(=O)N2CCN(c3ccccc3)CC2)c(Cl)c1,2.2% (inactive)
5,Cn1nc(COc2ccccc2)c2c1CCN(C(=O)Nc1ccc(F)cc1F)C2,22.3% (inactive)
6,O=C(CCC(=O)N1CC2CCCN2c2ccccc21)NCc1cccc(Br)c1 (configuration not stated),36.6% (inactive)
7,COc1cc(SC#N)ccc1N=Cc1c(C)[nH]n(-c2ccc(Br)cc2)c1=O,2% (inactive)
8,Cc1ccc2nc3sc(C(=O)N4CCN(C(=O)c5ccco5)CC4)cc3c(=O)n2c1,12.9% (inactive)
9,COCCN=C1Nc2ccccc2NC12CCCN(C(=O)Nc1cccc(OC)c1)C2 (configuration not stated),99.8% (active)
10,Cn1nccc1C(=O)N1CCCC1c1cccc(F)c1 (configuration not stated),-3.94% (inactive)
11,CCOc1cccc2cc(C(=O)Nc3nnc(-c4csc(C)n4)o3)oc12,54.6% (active)
12,CCOC(=O)CCNC(=O)N1CCn2cccc2C1c1ccc(Cl)cc1 (configuration not stated),82.4% (active)
13,O=C(Nc1ccc([N+](=O)[O-])cc1)C12CC3CC(C1)CC(c1ccccc1)(C3)C2,14.9% (inactive)
14,O=C(Nc1ccc(C(F)(F)F)cc1)N1CCc2[nH]cnc2C1c1ccncc1 (configuration not stated),11.1% (inactive)
15,O=C(O)/C(=C\c1cccc([N+](=O)[O-])c1)NC(=O)c1ccco1,-2.8% (inactive)
16,Cc1nn(-c2ccccc2)c(Cl)c1C(=O)N1CCOCC1,1% (inactive)
17,O=C1C(c2ccc(F)cc2)N(C2CCCC2)C(=O)CN1C1CCCCCC1 (configuration not stated),-6% (inactive)
18,CC(C)N1C/C(=C\c2ccsc2)C(=O)/C(=C/c2ccsc2)C1,45% (inactive)
19,COc1ccccc1NC(=O)Nc1nc(CC(=O)N2CCc3ccccc32)cs1,14.7% (inactive)
20,CCC(Sc1nc2n[nH]c(C)c2c(=N)n1-c1ccc(Br)cc1)C(=O)NCCOC (configuration not stated),75% (active)
21,O=C(NC1CC1)C1CCN(c2nc3ccc(-c4ccccc4)nc3s2)CC1,0.8% (inactive)
22,CNc1nccc(N2CCC(CC(=O)N3CCN(c4ccccc4)CC3)CC2)n1,13.2% (inactive)

row,SMILES,inhibition
1,O=[N+]([O-])c1cc(S(=O)(=O)CCCN2CCOCC2)ccc1F,97% (active)
2,COc1ccc(CNc2ccc3c(c2)CCC3)cc1OC,62.8% (active)
3,Cc1ccc(CNC(=O)N2CCCC(C)(C(=O)NCc3ccccc3)C2)cc1 (configuration not stated),0.08% (inactive)
4,CC(C)C(=O)Nc1c2c(nn1-c1ccc(Cl)cc1)CSC2,-5% (inactive)
5,CC1=C(C#N)C(=O)NC(=O)/C1=C\c1ccc(-c2ccc(Cl)c(C(=O)O)c2)o1,13% (inactive)
6,Cc1cccc(NC(=O)c2cc3c(CO)cnc(C)c3oc2=Nc2ccc(Cl)cc2)c1,-1% (inactive)
7,O=C1c2ccccc2C(=O)c2c1ccc(Cl)c2NC(=O)C(F)(F)F,18% (inactive)
8,O=[N+]([O-])c1ccccc1/C=C/CN1CCC(O)CC1,-1.3% (inactive)
9,CN(C(=O)Cc1c[nH]c2ccccc12)C1(C(=O)NC2CCCCC2)CCCCC1,6% (inactive)
10,O=c1[nH]c(-c2ccccc2)cn1-c1cccc(C(F)(F)F)c1,12% (inactive)
11,CCNc1cc(NCCNC(=O)c2cccc(F)c2)nc(C)n1,-7.5% (inactive)
12,O=C1CC(c2ccccc2)=NN1c1ccc([N+](=O)[O-])cc1,91% (active)
13,COc1ccccc1C(=O)N1CCc2c(nc3cc(-c4ccccc4Cl)[nH]n3c2=O)C1,63.9% (active)
14,O=C1CC(c2cccs2)CC2=C1C(c1cccc(Cl)c1)Nc1ccccc1N2 (configuration not stated),26% (inactive)
15,COc1ccccc1OCCCCOc1ccccc1OC,-8.5% (inactive)
16,COc1ccc(C2=NC3(CCCCC3)N(CC(=O)Nc3ccc4c(c3)OCO4)C2=O)cc1,3.31% (inactive)
17,CC1=C(C#N)C(=O)NC(=O)/C1=C\c1ccc(-c2cccc(Cl)c2)o1,37% (inactive)
18,Brc1ccc(CSc2cccc3cccnc23)cc1,54% (active)
19,Cc1ccc2[nH]cc(CCN3CC(C(=O)Nc4cccc(C)c4C)CC3=O)c2c1 (configuration not stated),30.5% (inactive)
20,CCNc1cc(N2CCC(CCC(=O)NCC(C)C)CC2)ncn1,0.14% (inactive)
21,O=C(NCCSc1c[nH]c2ccccc12)c1ccc(Cl)c([N+](=O)[O-])c1,37% (inactive)
22,CCCCOc1ccc(/C=C(\C#N)c2nc3ccccc3[nH]2)cc1,-1% (inactive)

row,SMILES,inhibition
1,O=C1OC(c2ccccc2)=C/C1=C/c1cccn1-c1cccc([N+](=O)[O-])c1,77% (active)
2,COc1ccc(NC(=O)N2CCCC2c2nc(-c3ccc(F)cc3F)no2)cc1F (configuration not stated),5.86% (inactive)
3,CC(C)c1nc2c(NC(=O)C3CC3)cccn2n1,-7.5% (inactive)
4,CC1CCc2nn(CC(=O)Nc3ccccc3Cl)c(=O)cc2C1 (configuration not stated),0.27% (inactive)
5,CC(C)(C)CC(=O)N1CC(C(=O)NC2CC2)C(c2ccc(F)cc2)C1 (configuration not stated),-0.9% (inactive)
6,Cc1ccc(F)cc1NC(=O)Cc1nn(C)c(=O)c2ccccc12,3% (inactive)
7,Cc1ccccc1CNC(=O)CCC1CCCN(C(=O)Nc2ccccc2F)C1 (configuration not stated),-0.96% (inactive)
8,Cc1ccc(C(NC(=O)Cc2ccccc2)c2ccc3cccnc3c2O)cc1 (configuration not stated),100% (active)
9,CC(=O)c1cccc(N=Cc2cc([N+](=O)[O-])ccc2O)c1,6% (inactive)
10,COc1cccc(C(=O)NC(c2cccc([N+](=O)[O-])c2)c2cc(Cl)c3cccnc3c2O)c1 (configuration not stated),19% (inactive)
11,CCOc1cccc2c1OC(c1cccc(OC)c1OC)N1N=C(c3ccc(C)o3)CC21 (configuration not stated),67% (active)
12,Cc1nc(N)sc1-c1csc(Nc2ccc(O)cc2)n1,41.5% (inactive)
13,Cc1ccc2cc3cc(C(=O)N(C)c4ccc(Br)cc4)oc3nc2c1,-8% (inactive)
14,c1ccc2c(c1)CCN2c1nc(N2CCOCC2)c2n[nH]nc2n1,83.5% (active)
15,CCc1cc(C(=O)Nc2ccccc2)no1,-4.5% (inactive)
16,COc1ccc2oc(-c3ccc(NC(=O)c4cccc(Br)c4)cc3)nc2c1,34% (inactive)
17,O=S(=O)(NCCN1CCOCC1)c1ccc(I)cc1,-0.7% (inactive)
18,c1ccc2c(c1)CC1(CCCCC1)N=C2N1CCOCC1,-5.33% (inactive)
19,CCN=C1SC(C(=O)Nc2ccc(Cl)cc2)CC(=O)N1CC (configuration not stated),7% (inactive)
20,COc1ccc(NC(=O)C[C@H]2C(=O)N(CCc3ccccc3)C[C@@H]2C)cc1,-5.1% (inactive)
21,CNCC(=O)N1N=C(c2cccn2C)CC1c1ccccc1 (configuration not stated),8.9% (inactive)

# Source: PubChem BioAssay AID1671202 (University of Kansas High Throughput Screening Laboratory, 2021)
